Screening results deposited in PubChem by several laboratories.
Sampled rows, rich in hits. Any-hit rate of the full collection: about 3.6%.
CF NFkB inh: inhibitors of cystic fibrosis induced NF-kB. KKLEB NF-kB-GFP reporter, PAF-induced, GFP fluorescence overnight. inhibition, % at 5 µM. hit rate 0.86% among 360,000. AID 588850;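 active = at least 50% inhibition at 5 µM, scaled per plate between neutral and stimulator controls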;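 also: PAF is a Pseudomonas aeruginosa culture filtrate used as stimulus; plate controls were PAF-stimulated DMSO wells for no effect and unstimulated DMSO wells for full effect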
LGR2 inh: Drosophila LGR2 receptor signaling inhibition; inhibition, % at 9.99 µM; HEK293 LGR2, CRE-luciferase, bursicon-stimulated, 4 h; hit rate 0.35% among 380,000;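 active = drop in luminescence signal, shown as inhibition above about 50% in the replicate tests, limit read from the data, passing the limit was not always enough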;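 also: agonist challenge used bursicon conditioned medium at about half maximal strength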
KKLEB cytotox: counter-screen for CF NF-kB inhibitors: cytotoxicity | KKLEB CF airway cells viability, ATPlite luminescence, overnight; stronger effect = lower value; cells stimulated with P. aeruginosa culture filtrate | activity change (cytotoxicity), % at 5 µM | hit rate 0.36% among 360,000;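 active = corrected activity change at or below -50% at 5 µM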
HSP90 inh: blocks HSP90-mediated luciferase refolding in reticulocyte lysate; Rabbit reticulocyte lysate, luciferase refolding luminescence, 3 h; inhibition, % at 5.6 µM; hit rate 0.91% among 290,000; AID 1789;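 active = inhibition above the screen-wide mean plus 3 SD, computed separately per campaign, cut at about 16% in these data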;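 also: 0% = DMSO wells and 100% = 60 µM geldanamycin wells; inhibitors lower the luminescence because luciferase stays unfolded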
Mdm2-MdmX inh: inhibitors of human Mdm2/MdmX interaction; inhibition, % at 8 µM; SaOS-2 split-luciferase Mdm2/MdmX complementation, luminescence; hit rate 3% among 330,000;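 active = inhibition of at least 50% at 8 µM in the primary screen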
Peg3 promoter: inhibitors of Peg3 promoter | HeLa PEG-Prom luciferase reporter, luminescence, overnight | inhibition, % at 20 µM | hit rate 1.7% among 360,000 | AID 588405;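 active = inhibition of at least 50% at 20 µM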
An asterisk follows results filed as active; · = not tested or not shown.

SMILES	CF NFkB inh	LGR2 inh	KKLEB cytotox	HSP90 inh	Mdm2-MdmX inh	Peg3 promoter
CCOC(=O)Cc1c(C)nc2c(-c3cccc(Br)c3)c[nH]n2c1=O	-3.6	-0.5	-11.2	-2.3	34.6	57.9*
CCOC(=O)c1cnc2ccc(C)cc2c1Nc1ccc(N2CCOCC2)cc1	-1.6	·	-6.4	-0.5	42.3	78.6*
C[C@H]1CN([C@@H](C)CO)C(=O)Cc2cc(NC(=O)Cn3cnnn3)ccc2O[C@H]1CN(C)S(=O)(=O)c1ccc(F)cc1	·	3.9	·	·	·	·
O=C(NCC(F)(F)F)[C@H]1[C@H](CO)[C@H]2Cn3c(cccc3=O)[C@@H]1N2C(=O)C1CCCC1	·	-11.2	·	·	·	·
O=C(COc1ccccc1-c1ccccc1)N/N=C/c1ccc2ccccc2c1	62.4*	-5.2	-38.8	-5.4	·	31.8
C[C@H]1CN([C@@H](C)CO)C(=O)Cc2cc(NC(=O)CCCCCC(=O)Nc3ccccc3N)ccc2O[C@@H]1CN(C)S(=O)(=O)c1cccs1	·	0.9	·	·	·	·
CSCCOC(=O)c1[nH]c2c(c1C)C(=O)CC(c1ccco1)C2 (configuration not stated)	25.8	6.8	8.9	-3.5	33.9	-6.8
CCOc1ccc(Br)cc1C(=O)Nc1ccc(C(=O)NCC(C)C)cc1	-3.6	-22.3	-9.5	0.3	-2.7	95.1*
N#C[C@@H]1[C@H](c2ccc(C#CC3CCCCC3)cc2)[C@@H](CO)N1C(=O)c1cccc(F)c1	·	64.8*	·	·	·	·
O=C(CNC(=O)c1cccc(S(=O)(=O)N2CCc3ccccc32)c1)Nc1ccccc1Br	3.5	22.2	-4.5	·	·	15.3
C/C(=N\NC(=O)c1c(Cl)cnn1C)c1cccc(NC(=O)c2ccc(C)cc2)c1	-21.7	-56.3	-3.4	-2.1	13.8	-168.6
Cc1ccccc1-c1ccc2c(c1)O[C@H](CN(C)Cc1ccc(C(=O)O)cc1)[C@@H](C)CN([C@@H](C)CO)S2(=O)=O	·	-6.7	·	·	·	·
O=C(C[C@@H]1C[C@H]2c3cc(NC(=O)c4ccc5c(c4)OCO5)ccc3O[C@H]2[C@H](CO)O1)NCC(F)(F)F	·	-8.7	·	·	·	·
CC(C)c1ccc(C2NC(=O)NC3=C2CCc2ccccc23)cc1 (configuration not stated)	26.0	·	-29.5	-0.1	21.3	-30.4
O=C(/C=C/Nc1ccc(Br)cc1F)c1ccco1	-3.6	88.7*	-65.2*	10.2	-104.8	23.9
Cc1ccc(S(=O)(=O)Nc2ccc3c(c2)CC(=O)N([C@H](C)CO)C[C@H](C)[C@@H](CN(C)C(=O)NC(C)C)O3)cc1	·	4.6	·	·	·	·
C[C@H]1CN([C@@H](C)CO)C(=O)Cc2cc(NS(C)(=O)=O)ccc2O[C@@H]1CN(C)S(=O)(=O)c1ccccc1	·	11.1	·	·	·	·
Cc1noc(C)c1S(=O)(=O)Nc1ccc2c(c1)C(=O)N([C@H](C)CO)C[C@H](C)[C@@H](CN(C)C(=O)Cc1ccccc1)OCCCC[C@H](C)O2	·	9.2	·	·	·	·
C[C@H](CO)N1C[C@H](C)[C@H](CN(C)C(=O)Nc2ccc(F)cc2)OCCCC[C@H](C)Oc2ccc(NC(=O)C3CCCCC3)cc2C1=O	·	82.8*	·	·	·	·
COc1ccccc1OCC(=O)NCCSCc1ccc(Cl)cc1	0.0	2.5	-4.9	-0.5	10.9	77.3*
O=C(CCCN1C(=O)/C(=C\c2cccs2)SC1=S)Nc1ccc(O)cc1C(=O)O	16.2	-3.5	5.5	-0.1	-12.7	53.2*
CCOC(=O)c1sc(NC(=O)CCCCCN2C(=O)c3cccc4cccc(c34)C2=O)nc1C	39.2	-2.5	-53.3*	1.0	·	41.1
C/C(=N\Nc1ccc2nncn2n1)c1ccco1	0.4	24.6	4.3	-0.9	30.6	-11.4
CN1CCN(c2ccc(NC(=O)c3sc4ccccc4c3Cl)cc2)CC1	-3.2	64.2*	-25.5	-0.7	-1.6	-179.6
C[C@@H]1CN([C@@H](C)CO)C(=O)Cc2cc(NS(=O)(=O)c3ccc(Cl)cc3)ccc2O[C@H]1CN(C)S(=O)(=O)c1cccs1	·	-3.1	·	·	·	·
COc1ccc(OC)c(S(=O)(=O)N2CCN(c3ccccc3)CC2)c1	-11.9	-1.5	12.8	-3.5	16.2	17.3
CCN1C/C(=C/c2cccc([N+](=O)[O-])c2)C(=O)/C(=C/c2cccc([N+](=O)[O-])c2)C1	101.6*	83.8*	-40.4	-0.3	·	104.0*
